Rows were chosen to be rich in hits. Some 20% of all compounds tested hit in one or more screens of this group.
Shiga inhibitor: Shiga toxin inhibition. inhibition, % at 38.7 µM. Vero cells, Shiga toxin protein synthesis inhibition reporter. 290,000 compounds, 9.2% hits; in the data active means inhibition mostly above about 28%, no sharp cut-off; inactive means mostly below about 43%
CHX counter: counter-screen hit for Shiga toxin inhibitors, cycloheximide; cell reporter, cycloheximide protein synthesis inhibition counterscreen; max response, %; 300,000 compounds, 12% hits; in the data active means max response mostly above about 13%, no sharp cut-off; inactive means mostly below about 14%; further: read at 38.3 µM for the half of the compounds with a filed dose
Pf growth 96h: P. falciparum growth inhibition at 96 hours; 320,000 compounds, 6.9% hits; Potency, µM (titrated, usually from 28.7 µM), usual class: inhibitors; P. falciparum luciferase reporter growth, 96 h; AID 504834
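Delayed-death screen, second-generation endpoint: infected erythrocytes, 2% hematocrit, 0.05% parasitemia final; 96 hours at 37 C, 5% CO2; luciferase detection reagent; luminescence decrease equals reduced growth.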
HCMV inh: inhibitors of human cytomegalovirus; HFF cells, HCMV-luciferase reporter, 72 h; stronger effect = lower value; activity change, negative = inhibition, % at 57.5 µM; 410,000 compounds, 4.5% hits; in the data active means activity change below about -60%; inconclusive means no clear call, values can overlap the other calls; inactive means above about -39%
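Screen run at 2 compound doses on HFFs infected with reporter HCMV, MOI 1 PFU/cell. Luciferase activity from cell lysates at 72 h post infection gave inhibition relative to buffer-only and Salinomycin wells.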
Pf growth 48h: P. falciparum growth inhibition at 48 hours (one generation); P. falciparum luciferase growth in erythrocytes, 48 h; Potency, µM (series often up to 28.7 µM), usual class: inhibitors; 310,000 compounds, 5.9% hits
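Firefly luciferase activity from engineered P. falciparum reports growth; inhibitors lower the luminescent signal. Cultures contained 2% hematocrit erythrocytes at 0.1% final parasitemia.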
Numbers stand for hits. Unless noted, the call rests on the fitted dose curve; in most records, active means well fitted inhibition curve with a large enough effect; inconclusive means small, poorly fitted or top-dose-only effect, or another doubt; inactive means no such curve, though single readings can be large or run the other way.

How did CN1CCN(C(=O)CCC(=O)c2ccc(F)cc2)CC1 do in these assays?
Shiga inhibitor: inactive; CHX counter: inactive; Pf growth 96h: inactive; HCMV inh: inactive; Pf growth 48h: inactive

How did CC1(C)CC(=O)C2=C(C1)N1C(=C(C#N)C2c2ccc(Cl)cc2)N=C(N)c2ccccc21 (stereo not drawn) do in these assays?
Shiga inhibitor: inactive; CHX counter: inactive; Pf growth 96h: 13µM; HCMV inh: -93; Pf growth 48h: inconclusive

What do the screens show for `COC(=O)C1=CN(c2ccc(OC)cc2)C=C(C(=O)OC)C1c1ccc([N+](=O)[O-])cc1`?
Shiga inhibitor: inactive; CHX counter: inactive; Pf growth 96h: 4.1µM; HCMV inh: inactive; Pf growth 48h: 13µM

Results for CCS(=O)(=O)c1nc(S(=O)(=O)c2ccc(Cl)cc2)c(NCc2ccc(Cl)cc2)s1 ?
HCMV inh: inactive

What do the screens show for `O=C1COCc2cc(-c3cccnc3)ccc2N1Cc1ccc2c(c1)OCO2`?
HCMV inh: inactive

Results for Cc1cccc(-n2ccnc2SCC(=O)Nc2nccs2)c1 ?
Shiga inhibitor: inactive; CHX counter: 29.0; Pf growth 96h: inactive; HCMV inh: inactive; Pf growth 48h: inactive

How did Brc1ccc(CNc2ccc3ncccc3c2)cc1 do in these assays?
Shiga inhibitor: 42; CHX counter: 30; Pf growth 96h: inactive; HCMV inh: inactive; Pf growth 48h: inactive

What do the screens show for `Cc1ccc(SCCC(=O)N(C)C)cc1`?
Shiga inhibitor: inactive; CHX counter: 17; Pf growth 96h: inactive; HCMV inh: inactive; Pf growth 48h: inactive

Results for C[C@H](CO)N1C[C@H](C)[C@@H](CN(C)Cc2ccc(-c3ccccc3)cc2)Oc2c(NS(=O)(=O)c3cn(C)cn3)cccc2C1=O ?
HCMV inh: inactive

What do the screens show for `CC(C)(C)C(=O)Nc1nc(C2CCCN2S(=O)(=O)c2ccc(Cl)cc2)cs1` (stereo not drawn)?
Shiga inhibitor: inactive; CHX counter: inactive; Pf growth 96h: inconclusive; HCMV inh: inconclusive

What do the screens show for `COc1ccc(CNC(=O)C(=O)Nc2ccc(OC)cc2OC)cc1`?
HCMV inh: inactive

What do the screens show for `COc1ccccc1CNC(=O)c1ccc(-c2nc(CN3CCc4ccccc43)c(C)o2)cc1`?
HCMV inh: inactive

What do the screens show for `Nc1ccccc1-c1nnc(-c2ccccc2N)n1N`?
Shiga inhibitor: 57; CHX counter: 38; Pf growth 96h: inactive; HCMV inh: inactive; Pf growth 48h: inactive

How did Cc1cccc(NC(=O)CSc2nnc(CNC(=O)c3ccc(S(=O)(=O)N(C)C)cc3)n2-c2ccc(F)cc2)c1 do in these assays?
Shiga inhibitor: inactive; CHX counter: inactive; Pf growth 96h: inconclusive; HCMV inh: inactive; Pf growth 48h: inactive

How did Cc1ccc2nc(SC(C(=O)Nc3ccc(F)cc3)c3ccccc3)[nH]c2c1 (stereo not drawn) do in these assays?
Shiga inhibitor: inactive; CHX counter: inactive; Pf growth 96h: inactive; HCMV inh: inactive; Pf growth 48h: inconclusive

How did O=C1c2ccccc2C(c2nnnn2-c2ccc3c(c2)OCCO3)N1CCCN1CCOCC1 (stereo not drawn) do in these assays?
HCMV inh: inactive

What do the screens show for `O=S(=O)(/N=C(/Nc1ccccn1)c1ccccc1)c1ccccc1`?
Shiga inhibitor: inactive; CHX counter: inactive; Pf growth 96h: inactive; HCMV inh: inactive; Pf growth 48h: inactive

What do the screens show for `CCN(CC)C(=O)c1ccc(COc2ccccc2Br)o1`?
Shiga inhibitor: inactive; CHX counter: inactive; HCMV inh: inactive; Pf growth 48h: inactive

How did O=C(CN1C(=O)CCC1=O)Nc1nc(-c2ccc(Cl)s2)cs1 do in these assays?
Shiga inhibitor: inactive; CHX counter: inactive; Pf growth 96h: inactive; HCMV inh: inactive; Pf growth 48h: inactive

How did CCOC(=O)[C@H]1[C@H]2COc3ccc(Br)cc3[C@@H]2N2C(=O)c3cc(Br)ccc3NC(=O)[C@@]12C do in these assays?
Pf growth 96h: 8.28µM; HCMV inh: inactive; Pf growth 48h: inconclusive

Results for COC(=O)c1[nH]c2cc(OC)ccc2c1NC(=O)c1c(F)cccc1F ?
Shiga inhibitor: inactive; CHX counter: inactive; Pf growth 96h: inconclusive; HCMV inh: inactive; Pf growth 48h: inactive

Results for O=C(COc1ccc2c(-c3ccccc3)cc(=O)oc2c1)N[C@@H](Cc1c[nH]c2ccc(O)cc12)C(=O)O ?
Shiga inhibitor: inactive; CHX counter: inactive; Pf growth 96h: inactive; HCMV inh: inactive; Pf growth 48h: inactive

What do the screens show for `CC[C@H](CO)Nc1nc(Nc2cccc(Cl)c2)c2ncn(C(C)C)c2n1`?
Shiga inhibitor: inactive; CHX counter: 10.0; Pf growth 96h: 5.22µM; HCMV inh: -65.3; Pf growth 48h: 11.7µM

What do the screens show for `CC[n+]1c(/C=C/c2ccc(OC)c(OC)c2)ccc2ccccc21`?
Shiga inhibitor: 115.7; CHX counter: 25.8; Pf growth 96h: inactive; HCMV inh: inactive; Pf growth 48h: 1.04µM

What do the screens show for `CC(C)Oc1ccc(C(=O)Nc2cccc3cccnc23)cc1`?
Shiga inhibitor: 59; CHX counter: 27; Pf growth 96h: inactive; HCMV inh: inactive; Pf growth 48h: inactive

What do the screens show for `O=[N+]([O-])c1ccc(Sc2nc3ccccc3o2)c([N+](=O)[O-])c1`?
Shiga inhibitor: 54.6; CHX counter: inactive; Pf growth 96h: inconclusive; HCMV inh: -107.0

How did Cc1ccc(NC(=O)Nn2cnnc2)cc1Cl do in these assays?
Shiga inhibitor: inactive; CHX counter: inactive; Pf growth 96h: inconclusive; HCMV inh: inactive; Pf growth 48h: inactive

How did CC(=C\c1ccccc1)/C=C1/SC(=S)N(CCCC(=O)O)C1=O do in these assays?
Shiga inhibitor: inactive; CHX counter: inactive; Pf growth 96h: inconclusive; HCMV inh: -82; Pf growth 48h: 8.3µM

Results for O=C(CSc1nnnn1-c1ccccc1)c1ccco1 ?
Shiga inhibitor: inactive; CHX counter: 36; Pf growth 96h: inactive; HCMV inh: inactive; Pf growth 48h: inactive

What do the screens show for `CC(=O)Nc1ccc(C(=O)Nc2ccc(S(=O)(=O)N3CCOCC3)cc2)cc1`?
Shiga inhibitor: inactive; CHX counter: 16; Pf growth 96h: 8.3µM; HCMV inh: inactive; Pf growth 48h: inconclusive

What do the screens show for `COc1ccc(CN2C(=O)N(c3ccc(C)cc3)C(=O)C2CC(=O)Nc2ccccc2)cc1OC` (stereo not drawn)?
HCMV inh: inactive

How did Cc1cc(C)nc(SCc2nnc(SCC(=O)N3CCCc4ccccc43)o2)n1 do in these assays?
Shiga inhibitor: inactive; CHX counter: inactive; Pf growth 96h: 1.5µM; HCMV inh: inactive; Pf growth 48h: inactive

What do the screens show for `COc1ccc(CNc2nc(SCC(=O)NCc3ccco3)nc3ccccc23)cc1`?
Shiga inhibitor: inactive; CHX counter: inactive; Pf growth 96h: inactive; HCMV inh: inactive; Pf growth 48h: 9.3µM

Results for Cc1cc(N2CCN(c3ccccc3)CC2)nc(-c2ccccc2O)n1 ?
Shiga inhibitor: inactive; CHX counter: inactive; Pf growth 96h: inactive; HCMV inh: inactive

What do the screens show for `CC1CCCCN1Cc1nc2ccccc2c(=O)[nH]1` (stereo not drawn)?
Shiga inhibitor: inactive; CHX counter: inactive; Pf growth 96h: 0.019µM; HCMV inh: inactive; Pf growth 48h: inactive

How did O=C(COC(=O)c1ccc(F)cc1F)Nc1ccc2[nH]c(=O)[nH]c2c1 do in these assays?
Shiga inhibitor: inactive; CHX counter: inactive; Pf growth 96h: inactive; HCMV inh: inactive; Pf growth 48h: inactive

What do the screens show for `CC(NC(=O)COC(=O)c1cn(-c2ccccc2)nc1-c1cccs1)c1ccccc1` (stereo not drawn)?
Shiga inhibitor: inactive; CHX counter: inactive; Pf growth 96h: 3.29µM; HCMV inh: inactive

How did CC(=O)c1ccc(-n2ccnc2)cc1 do in these assays?
Shiga inhibitor: inactive; CHX counter: inactive; Pf growth 96h: inconclusive; HCMV inh: inactive; Pf growth 48h: inactive

How did Oc1cccc(Nc2nccc3[nH]c(-c4cccc(OC(F)(F)F)c4)nc23)c1 do in these assays?
HCMV inh: inactive

Compound activity (PubChem)
